Experimental data from publication PMC4336329 (PLoS ONE, 2015).
Out of some 310,000 compounds screened, about 14,000 (4.5%) showed an effect of 50% or more. Effects have a minus sign here. Only a selection was taken, and strong results are over-represented in it overall.

Molecular target: human ether-à-go-go-related gene (hERG) potassium channel (human, UniProt Q12809)
Experiment: primary screen, population patch clamp on CHO cells stably expressing hERG; higher = less effect of the substance
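Note: peak tail current of the secondary pulse compared with the same well before compound.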

Chain of human ether-à-go-go-related gene (hERG) potassium channel (Q12809 whole entry, looked up): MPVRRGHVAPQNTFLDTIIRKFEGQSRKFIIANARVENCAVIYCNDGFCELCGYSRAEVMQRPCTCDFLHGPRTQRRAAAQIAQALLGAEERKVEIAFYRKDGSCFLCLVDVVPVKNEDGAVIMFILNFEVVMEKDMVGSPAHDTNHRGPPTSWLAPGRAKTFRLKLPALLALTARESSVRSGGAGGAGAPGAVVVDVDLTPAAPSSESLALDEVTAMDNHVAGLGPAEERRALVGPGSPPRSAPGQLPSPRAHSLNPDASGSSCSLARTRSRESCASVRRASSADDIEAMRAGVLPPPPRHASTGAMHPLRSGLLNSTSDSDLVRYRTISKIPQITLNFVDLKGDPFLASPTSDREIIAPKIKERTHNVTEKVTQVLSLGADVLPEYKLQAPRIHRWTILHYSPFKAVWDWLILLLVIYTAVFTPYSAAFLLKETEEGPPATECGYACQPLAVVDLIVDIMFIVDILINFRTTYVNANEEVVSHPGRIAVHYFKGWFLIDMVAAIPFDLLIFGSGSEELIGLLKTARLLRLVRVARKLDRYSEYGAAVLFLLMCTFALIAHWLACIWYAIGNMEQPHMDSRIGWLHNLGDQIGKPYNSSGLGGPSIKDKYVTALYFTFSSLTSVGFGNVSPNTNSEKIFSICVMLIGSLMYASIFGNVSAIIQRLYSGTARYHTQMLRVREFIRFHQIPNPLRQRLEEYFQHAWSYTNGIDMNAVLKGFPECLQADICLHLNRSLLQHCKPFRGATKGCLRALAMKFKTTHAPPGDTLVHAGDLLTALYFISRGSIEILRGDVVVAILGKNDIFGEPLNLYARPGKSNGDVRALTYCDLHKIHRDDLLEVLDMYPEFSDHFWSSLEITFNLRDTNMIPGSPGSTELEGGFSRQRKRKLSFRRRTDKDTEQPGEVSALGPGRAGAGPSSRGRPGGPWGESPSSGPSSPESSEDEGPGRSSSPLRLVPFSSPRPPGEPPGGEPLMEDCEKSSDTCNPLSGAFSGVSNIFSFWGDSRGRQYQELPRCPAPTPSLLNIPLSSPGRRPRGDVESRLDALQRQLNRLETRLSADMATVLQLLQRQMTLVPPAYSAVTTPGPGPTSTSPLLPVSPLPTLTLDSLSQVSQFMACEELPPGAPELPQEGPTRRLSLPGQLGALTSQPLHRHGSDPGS

Compound | hERG current change (%, negative = inhibition) at 10uM [%]
CC(Nc1nc(N2CCN(CCO)CC2)nc2ccccc12)c1ccccc1 (stereo not drawn) | -60.9
CCOC(=O)CSc1nnc(-c2ccccc2NC(=O)c2ccccc2)o1 | 12.2
CCOc1ccc(CN(C)CC(=O)NCc2ccc(F)cc2)cc1 | -74
COc1cccc(N2CCN(C(=O)c3cc4c(OC)c(OC)c(OC)cc4[nH]3)CC2)c1 | 9.11
CCN(Cc1ccccc1)c1ccc(/C=N/NS(=O)(=O)c2cccc([N+](=O)[O-])c2)cc1 | 10.3
C=C(C)c1cccc(C(C)(C)NC(=O)N2CCN(C/C=C/c3ccccc3)CC2)c1 | -62.9
Cc1ccc(C)c2[nH]c(=O)c(CN(Cc3cccnc3)C(=S)NCc3ccco3)cc12 | -61.1
Cc1cccc(NC(=O)C2NC(=O)CC2c2ccccc2)c1C (stereo not drawn) | 1.2
O=C(CSc1nnnn1-c1ccc2c(c1)OCCO2)N1CCN(C(=O)c2ccco2)CC1 | -16.6
CCc1ccc(CN2CCCC(C(=O)c3sccc3C)C2)o1 (stereo not drawn) | 2.99
CCN(CC)C(=O)CSc1nc2ccccc2c(=O)n1CC | -1.18
COc1ccc(-n2c(SC3CCOC3=O)nc3ccccc3c2=O)cc1OC (stereo not drawn) | -4.64
COc1ccc(OC)c(NC(=O)CN2CCC(C(=O)c3ccc(C)cc3)CC2)c1 | -17.7
CCOC(=O)C1CCN(C(=O)c2cc3c(OC)c(OC)c(OC)cc3[nH]2)CC1 | 15.5
S=C(NCCCc1ccccc1)Nc1ccccc1Cl | 2.38
O=C(NCCOc1ccc(Cl)cc1)c1ccc2c(c1)OCCO2 | -7.8
CC1(C)CC(=O)c2sc(N3CCCCC3)nc2C1 | -2.83
COc1cc(CN(C)CC2CCCN(CCc3ccccc3F)C2)cc(Cl)c1OC (stereo not drawn) | -69.8
CCCNc1c(NS(=O)(=O)c2c(F)c(F)c(F)c(F)c2F)c(=O)oc2ccccc12 | -7.27
CCOC(=O)C1=C(COC(=O)C2CC(=O)N(c3ccc(C)cc3)C2)NC(=O)NC1C (stereo not drawn) | -7.55
CCOC(=O)Cc1nnc(NC(=O)COc2ccc(C)cc2)s1 | 5.07
O=C(NC1CCCCC1)C(c1ccc(F)cc1)N(C(=O)c1csnn1)C1CC1 (stereo not drawn) | 13.2

Compound | hERG current change (%, negative = inhibition) at 10uM [%]
O=S(=O)(c1ccc2c(c1)nc(COc1ccc(Cl)cc1)n2CC1CCCO1)N1CCOCC1 (stereo not drawn) | -65.2
COc1cccc(-c2cccc(NC(=O)C3CCN(Cc4nccs4)CC3)c2)c1 | -37.1
CC1(C)O[C@@H]1COc1c2ccoc2cc2oc(=O)ccc12 | -19.4
CCCOc1ccc(OC(=O)Cc2ccc(OC)c(S(=O)(=O)N3CCOCC3)c2)cc1 | -21.7
CC(=O)N1CCc2cc(Br)cc(S(=O)(=O)N3CCN(c4ccccn4)CC3)c21 | 10.7
O=C(O)c1cccc2c1/C(=N/Nc1ccc([N+](=O)[O-])cc1[N+](=O)[O-])c1ccccc1-2 | 19.7
Nc1ccc(-c2cnc[nH]2)cc1[N+](=O)[O-] | -0.302
COc1ccc(CNC(=O)COC(=O)c2ccc(OCc3c(C)noc3C)cc2)cc1OC | 13.8
CCN(CC)S(=O)(=O)c1ccc(C(=O)OCC(=O)NCCN2C(=O)CSC2=O)cc1 | -14.4
COc1ccccc1Nc1nc(N)nc(CN2CCc3ccccc3C2)n1 | -44.8
O=C(O)CCN1c2ccccc2Sc2ccccc21 | 16.5
CCCCCNCC(=O)Nc1cc(C(F)(F)F)ccc1OCCOC | -34.2
CC(=Nc1ccc2c(c1)nc(CO)n2C)C1=C(O)CC(C)(C)CC1=O | 2.09
CCOC(=O)C1=C(C)N=C2SC(C)C(=O)N2C1c1cccc(F)c1 (stereo not drawn) | -3.16
Cc1cc(NC(=O)C2COc3ccccc3O2)no1 (stereo not drawn) | -0.48
N=c1c2c(-c3ccccc3)c(-c3ccccc3)n(Cc3ccco3)c2ncn1CCCN1CCOCC1 | -84.9
Cc1cc(NC(=O)C23CC4CC(CC(C4)C2)C3)n[nH]1 | -0.917
O=C(Nc1cccc2oc(=O)ccc12)c1ccc([N+](=O)[O-])cc1[N+](=O)[O-] | -59.9
CC1CCCCC1NC(=O)COc1ncnc2sccc12 (stereo not drawn) | 3.61
CCn1c(SCC(=O)Nc2cc(C)on2)nnc1-c1ccccc1 | -3.05
Cc1ccc2nc(-c3cccc(Br)c3)cc(C(=O)NC3CC3)c2c1 | 13.7
COCCOc1ccc(C(F)(F)F)cc1NC(=O)c1ccccc1 | -10.9

Compound | hERG current change (%, negative = inhibition) at 10uM [%]
C/C(=N\NC(=O)CSc1nc(C)cc(C)n1)c1ccc([N+](=O)[O-])cc1 | -10.8
O=C(Cn1c(=O)c2cccn2c2cccnc21)NCCCN1CCN(c2ccc(F)cc2)CC1 | -76.4
O=C(CN1CCCCC1)Nc1ccc(N2CCCCCC2)cc1.O=C(O)C(=O)O | -88.7
CCC(CC)C(=O)Nc1ccc(Nc2ccccc2)cc1 | 8.32
C=C1CCN([C@@H](CC(C)C)C(=O)O)S(=O)(=O)c2ccccc21 | 22.6
O=C(COc1ccc(Cl)cc1Cl)N1CCN(c2ccccn2)CC1 | -33.3
Cc1cc(C)n2nc(C(=O)NCc3ccco3)cc2n1 | 10.4
CC1CCN(S(=O)(=O)c2cc(F)ccc2CN2C(=O)c3cccnc3C2=O)CC1 | -60.4
O=C(O)COc1ccccc1Cc1ccccc1 | 5.22
CS(=O)(=O)N1CCN(c2ccc(NC(=O)CSc3ccc(Cl)cc3)cc2)CC1 | -0.247
O=C(CN1CCOCC1)Nc1ccccc1-c1ccccc1 | 4.15
O=C(c1ccc(Cl)c(S(=O)(=O)NCc2ccccc2)c1)N1CCN(c2ccccn2)CC1 | -50.3
CC1(C)CC(=O)N(c2cccc(Cl)c2)C(=O)C1 | 10.4
Cc1cc(S(=O)(=O)N2CCOCC2)ccc1OCC(=O)NCC1CCCO1 (stereo not drawn) | -0.633
CCN1CCN(c2ccc([N+](=O)[O-])cc2C(=O)OC)CC1 | -63.7
CN(C)CCNC(=O)c1csc(Nc2cccc3ccccc23)n1 | -55.4
CC(=O)C(c1ccccc1)C(c1ccccc1)C(C)[N+](=O)[O-] (stereo not drawn) | 14.3
CCOC(=O)c1c(-c2ccccc2)oc2cc(Br)c(O)cc12 | 3.65
CC(C(=O)OCC(=O)Nc1ccc(S(=O)(=O)N2CCCCC2)cc1)N1C(=O)c2ccccc2C1=O (stereo not drawn) | -16.4
CCCCCC(=O)Nc1cccc(C2=NOC3(C2)C[C@H](C(N)=O)N(C(=O)COc2ccc(Cl)cc2)C3)c1 (stereo partly drawn) | -22
Cc1cc(N2CCOCC2)nc2ccc(NC(=O)CCC(=O)N3CCN(c4ccc(F)cc4)CC3)cc12 | 21
CC(C)(C)c1nc(SCC(=O)NCc2cccs2)c2ccccc2n1 | -0.222

Compound | hERG current change (%, negative = inhibition) at 10uM [%]
COC(=O)c1ccc(-n2cc(-c3ccc(OC)cc3)[nH]c2=S)cc1 | 33.1
CCN(CC)c1ncc(C#N)c(N)n1 | 8.37
Cc1ccc(Cl)cc1Nc1nc(-c2sc(NC(=O)c3ccco3)nc2C)cs1 | 3.48
O=C(C(=O)N1CCOCC1)c1c[nH]c2ccccc12 | 18.3
Cn1cc(CN2CCC(C(O)c3cccs3)CC2)c(-c2ccccc2F)n1 (stereo not drawn) | -21.5
COc1ccc2[nH]c(=O)c(CN(CCc3ccccc3)Cc3nnnn3CC3CCCO3)cc2c1 (stereo not drawn) | -53.4
Cc1cccc(C)c1OCc1cc(C(=O)N2CCN(c3ccccc3)CC2C)no1 (stereo not drawn) | 7.3
COc1ccc(CCN2C(=O)C(C)=C(C)C2=O)cc1OC | 11.7
O=C(c1ccc(N2CCCCC2)c([N+](=O)[O-])c1)N1CCN(S(=O)(=O)c2ccccc2)CC1 | -49.9
CC1Sc2ccc(S(=O)(=O)NCc3ccccc3)cc2NC1=O (stereo not drawn) | 1.74
COc1ccc(-n2cc(CNCCCN3CCCC3=O)c(-c3ccccc3Cl)n2)cc1 | -60.9
COc1ccc(CN2C3CCCC2CC(NC(=O)Nc2ccccc2)C3)cc1 (stereo not drawn) | -74.1
Cc1ccccc1C(=O)OC1OC(=O)C(Cl)=C1Nc1ccc(C(=O)O)cc1 (stereo not drawn) | 24.4
CN1CCN(c2nc(N3CCN(CCO)CC3)nc3ccccc23)CC1.Cl | 7.33
CCOC(=O)N1CCN(C(=O)c2ccc(NS(=O)(=O)c3ccc(F)cc3)cc2)CC1 | -1.81
CCC(C)(C)n1nnnc1C(c1ccc(OC)c(OC)c1)N1CCN(c2ccc(F)cc2)CC1.Cl (stereo not drawn) | -72.9
COc1cccc(CNCCc2cccc(F)c2)c1OC.O=C(O)C(=O)O | -5.22
COc1ccc(COC(=O)CCNC(=O)c2ccc(Cl)cc2)cc1 | -32.5
O=C(NCCCc1nc2ccccc2[nH]1)c1cccs1 | -5.12
COCCn1c(SCC(=O)Nc2cccnc2Cl)nc2ccccc2c1=O | 4.53
Nn1c(SCC(=O)Nc2nccs2)nnc1C1CC1 | 6.89
